Growth data for nine compounds are collected here from PubChem BioAssay (NCI).

About 83,000 compounds went through this panel and 20% of them were active in at least one assay; those are over-represented in the sample as a whole.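 Activity criterion: percent growth below 10, measured after cells in 96-well plates were exposed to a single compound concentration for 48 hours.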 Unmarked numbers belong to inactive results. Active and inactive are the calls of the source.

Test systems include SK-MEL-2 melanoma; SN12C renal; UO-31 renal; TK-10 renal; ACHN renal; CAKI-1 renal; A498 renal; CCRF-CEM leukemia; MOLT-4 leukemia; SR leukemia; RPMI-8226 leukemia; OVCAR-8 ovarian; OVCAR-5 ovarian; OVCAR-4 ovarian; SK-OV-3 ovarian; IGROV1 ovarian; HS 578T breast; NCI/ADR-RES ovarian; OVCAR-3 ovarian.
What all share (experiment): NCI-60 one-dose screen, 48 h (100 = growth as untreated, 0 = no growth, -100 = all killed)
What all share (settings): 10 µM unless noted

Turning to `CCC1CCc2nc3sc(C(=O)Nc4cccc(C)c4)c(N)c3cc2C1` (centres undefined), the growth in the test on SK-MEL-2 melanoma is 54.6%; in the test on SN12C renal, 90.8%; in the test with UO-31 renal, 83.6%; with TK-10 renal it was 78.3%; in the test with ACHN renal, 87%; in the test with CAKI-1 renal it was 78.1%. Moreover, the growth in the test with A498 renal was 45.4%; in the test with CCRF-CEM leukemia, 47.7%; with MOLT-4 leukemia, 52.6%; with SR leukemia it was 11%; with RPMI-8226 leukemia, 56.5%; in the test on OVCAR-8 ovarian, 94.2%. Besides, the growth in the test with OVCAR-5 ovarian was 105%; in the test with OVCAR-4 ovarian, 85%; with SK-OV-3 ovarian, 96.9%; in the test with IGROV1 ovarian, 95.8%; in the test with HS 578T breast, 87.7%; in the test with NCI/ADR-RES ovarian, 76%.

As to `Cc1c(C2=NNC(c3ccc4c(c3)OCO4)C2)[n+]([O-])c2ccccc2[n+]1[O-]` (centres undefined), the growth is 81.4% with SK-MEL-2 melanoma; 108% in the test with SN12C renal; 84.6% in the test on UO-31 renal; 183% with TK-10 renal; 108% in the test on ACHN renal; 107% in the test on CAKI-1 renal. Also, the growth in the test on A498 renal is 94.7%; in the test on CCRF-CEM leukemia, 97.7%; in the test on MOLT-4 leukemia it was 105%; in the test with SR leukemia, 92.2%; with RPMI-8226 leukemia, 98.9%; in the test on OVCAR-8 ovarian it was 109%. In addition, the growth is 91.9% in the test with OVCAR-5 ovarian; 97.1% in the test on SK-OV-3 ovarian; 84.4% with IGROV1 ovarian; 93.4% in the test with OVCAR-3 ovarian; 94.3% in the test on HS 578T breast; 95.4% with NCI/ADR-RES ovarian.

Turning to `COc1cc(/C=C2\CCCC3=C2N=C2SC(C)=NN2C3c2cc(OC)c(OC)c(OC)c2)cc(OC)c1OC` (centres undefined), the growth in the test on SK-MEL-2 melanoma was 77.5%; in the test on SN12C renal, -5.64% (active); in the test on UO-31 renal, 8.14% (active); with TK-10 renal, 75.9%; with ACHN renal it was -7.34% (active); in the test on CAKI-1 renal, -38.1% (active). Besides, the growth with A498 renal was -0.731% (active); in the test with CCRF-CEM leukemia, -10% (active); in the test on MOLT-4 leukemia, -7.59% (active); in the test with SR leukemia, 4.78% (active); with RPMI-8226 leukemia, -25.6% (active); with OVCAR-8 ovarian, 4.84% (active). Besides, the growth was 67.3% in the test on OVCAR-5 ovarian; 60.3% with SK-OV-3 ovarian; 24.4% with IGROV1 ovarian; 21.2% in the test on OVCAR-3 ovarian; 25% with HS 578T breast; 8.69% (active) in the test on NCI/ADR-RES ovarian.

Take `COc1cccc(NC(=O)c2sc3nc4c(cc3c2N)CCCC4)c1`: the growth in the test with SK-MEL-2 melanoma is 33.7%; in the test on SN12C renal it was 58.9%; with UO-31 renal it was 40%; with TK-10 renal, 55.7%; with ACHN renal, 44.2%; in the test with CAKI-1 renal, 31%. The growth with A498 renal is 17.6%; in the test on CCRF-CEM leukemia, 13.6%; in the test on MOLT-4 leukemia, 17.8%; in the test with SR leukemia, 14.3%; in the test on RPMI-8226 leukemia, -4.6% (active); with OVCAR-8 ovarian it was 25.8%. The growth is 38.6% in the test on OVCAR-5 ovarian; 72.1% in the test on OVCAR-4 ovarian; 28.7% in the test on SK-OV-3 ovarian; 37.1% in the test on IGROV1 ovarian; 48% in the test with HS 578T breast; -12.1% (active) with NCI/ADR-RES ovarian.

As to `O=C(O)Cc1ccc2c(c1)Cc1cccnc1O2`, the growth in the test on SK-MEL-2 melanoma was 104%; with SN12C renal, 100%; in the test with UO-31 renal, 94%; in the test on TK-10 renal, 92.5%; with ACHN renal, 111%; in the test on CAKI-1 renal it was 96.9%. The growth with A498 renal was 104%; in the test with CCRF-CEM leukemia, 100%; with MOLT-4 leukemia, 102%; in the test on SR leukemia it was 96.8%; with RPMI-8226 leukemia, 105%; in the test on OVCAR-8 ovarian, 103%. Besides, the growth with OVCAR-5 ovarian is 101%; in the test with IGROV1 ovarian, 96.6%; with OVCAR-3 ovarian, 108%; in the test on HS 578T breast, 107%.

As for `Cc1cccc(NC(=O)c2sc3nc4c(cc3c2N)CCC4)c1C`, the growth with SK-MEL-2 melanoma is 26.3%; in the test on SN12C renal, 41.2%; in the test on UO-31 renal, 43.4%; with TK-10 renal it was 35%; with ACHN renal it was 48.4%; in the test on CAKI-1 renal, 30.5%. Moreover, the growth in the test on A498 renal was 8.64% (active); in the test with CCRF-CEM leukemia it was 10.7%; with MOLT-4 leukemia, 22.6%; with SR leukemia, 25%; with RPMI-8226 leukemia, -5.02% (active); in the test with OVCAR-8 ovarian, 14.1%. The growth was 44% in the test on OVCAR-5 ovarian; 37.9% with SK-OV-3 ovarian; 44.6% in the test on IGROV1 ovarian; 28.6% with HS 578T breast; -16.2% (active) with NCI/ADR-RES ovarian.

`CC(=O)Nc1nc(C(=O)N2N=C(C)/C(=C/c3ccc(Cl)cc3)C2=O)cs1`: the growth is 90.5% in the test on SK-MEL-2 melanoma; 105% in the test on SN12C renal; 82.4% with UO-31 renal; 123% in the test with TK-10 renal; 108% in the test on ACHN renal; 100% with CAKI-1 renal. The growth with A498 renal is 117%; in the test on CCRF-CEM leukemia, 99.6%; with MOLT-4 leukemia, 91.7%; in the test on SR leukemia, 88.1%; in the test on RPMI-8226 leukemia it was 103%; in the test with OVCAR-8 ovarian, 103%. Also, the growth in the test on OVCAR-5 ovarian was 110%; in the test on OVCAR-4 ovarian, 112%; in the test on SK-OV-3 ovarian, 108%; in the test with IGROV1 ovarian, 108%; in the test with HS 578T breast, 114%; in the test on NCI/ADR-RES ovarian it was 109%.

As for `O=C(N/N=C/c1c(Cl)cccc1Cl)c1ccccc1Nc1ccnc(C(F)(F)F)c1`, the growth in the test on SK-MEL-2 melanoma was 69.6%; with SN12C renal, 75.7%; in the test on UO-31 renal, 84.1%; in the test with TK-10 renal, 95.4%; in the test on ACHN renal, 78.8%; with CAKI-1 renal, 77.6%. Besides, the growth in the test on A498 renal was 73.6%; with CCRF-CEM leukemia, 81.6%; with MOLT-4 leukemia it was 63.4%; in the test with SR leukemia it was 103%; in the test with RPMI-8226 leukemia it was 89.7%; in the test with OVCAR-8 ovarian, 64.8%. The growth with OVCAR-5 ovarian is 97.8%; in the test on OVCAR-4 ovarian, 63.9%; in the test with SK-OV-3 ovarian, 76.9%; in the test with OVCAR-3 ovarian, 110%; with HS 578T breast it was 82.7%; in the test with NCI/ADR-RES ovarian it was 67.6%.

For `CCNC(=O)C1CCCN1C(=O)C(CCCN=C(N)N)NC(=O)C(CC(C)C)NC(=O)C(CC(C)C)NC(=O)C(Cc1ccc(O)cc1)NC(=O)C(CO)NC(=O)C(Cc1c[nH]c2ccccc12)NC(=O)C(Cc1cnc[nH]1)NC(=O)C1CCC(=O)N1` (centres undefined), the growth with SK-MEL-2 melanoma is 102%; with SN12C renal, 112%; with UO-31 renal, 93.7%; in the test with TK-10 renal it was 110%; with ACHN renal, 97%; in the test on CAKI-1 renal it was 84.9%. The growth in the test on A498 renal is 98%; in the test on CCRF-CEM leukemia, 54.5%; in the test with MOLT-4 leukemia, 86.5%; in the test with SR leukemia it was 102%; in the test on RPMI-8226 leukemia, 33.3%; in the test with OVCAR-8 ovarian, 95.9%. The growth was 87.3% in the test on OVCAR-5 ovarian; 91.3% in the test with OVCAR-4 ovarian; 98.2% in the test on SK-OV-3 ovarian; 125% with OVCAR-3 ovarian; 81.2% with HS 578T breast; 97.8% with NCI/ADR-RES ovarian.
